Results published in article PMC7862700, “An all-to-all approach to the identification of sequence-specific readers for epigenetic DNA modifications on cytosine”.

Key:
Test in all cases: DAPPL (digital affinity profiling via proximity ligation, sequencing); 10 mM Tris-HCl pH 7.5, 50 mM NaCl, 1 mM DTT, 4% glycerol, room temperature, 30 min; GST-TFs on glutathione beads, 16-mer random dsDNA library, 0.1% formaldehyde crosslink after washing; high values mean tight binding
Details in all cases: protein: recombinant; tags: N-terminal GST; dsDNA, one strand shown
[1] = molecular target: T1, ERF (Homo sapiens, UniProt P50548 1-548)
T1 sequence: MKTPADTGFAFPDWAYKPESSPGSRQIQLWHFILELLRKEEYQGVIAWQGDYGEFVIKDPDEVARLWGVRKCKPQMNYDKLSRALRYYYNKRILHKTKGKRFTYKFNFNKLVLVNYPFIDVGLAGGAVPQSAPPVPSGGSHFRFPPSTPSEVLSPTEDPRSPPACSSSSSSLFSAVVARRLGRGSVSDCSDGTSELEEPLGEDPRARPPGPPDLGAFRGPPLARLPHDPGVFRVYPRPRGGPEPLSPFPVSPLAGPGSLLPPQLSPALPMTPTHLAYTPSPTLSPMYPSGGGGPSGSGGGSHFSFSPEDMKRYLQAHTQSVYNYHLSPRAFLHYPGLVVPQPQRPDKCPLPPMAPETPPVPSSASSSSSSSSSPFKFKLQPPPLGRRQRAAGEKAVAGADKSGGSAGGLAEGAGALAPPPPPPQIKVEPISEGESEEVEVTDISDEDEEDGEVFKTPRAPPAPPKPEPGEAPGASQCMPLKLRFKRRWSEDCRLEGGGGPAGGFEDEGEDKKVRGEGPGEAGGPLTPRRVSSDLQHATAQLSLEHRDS
Method in brief: (§1)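 Each value of binding signal is a hexamer's read frequency for a factor divided by the same hexamer's frequency in the tag-only sample. Barcoded, bead-captured GST fusions of human transcription factors made in yeast were pooled with that sample and incubated with 200 nmole of a random double-stranded 16-mer DNA library in Tris/NaCl/DTT/glycerol buffer at room temperature for 30 min. Washing, 0.1% formaldehyde crosslinking, proximity ligation, PCR and Illumina NextSeq500 sequencing followed.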

[2] = molecular target: T2, ETV3L (Homo sapiens, UniProt Q6ZN32 1-361)
T2 sequence: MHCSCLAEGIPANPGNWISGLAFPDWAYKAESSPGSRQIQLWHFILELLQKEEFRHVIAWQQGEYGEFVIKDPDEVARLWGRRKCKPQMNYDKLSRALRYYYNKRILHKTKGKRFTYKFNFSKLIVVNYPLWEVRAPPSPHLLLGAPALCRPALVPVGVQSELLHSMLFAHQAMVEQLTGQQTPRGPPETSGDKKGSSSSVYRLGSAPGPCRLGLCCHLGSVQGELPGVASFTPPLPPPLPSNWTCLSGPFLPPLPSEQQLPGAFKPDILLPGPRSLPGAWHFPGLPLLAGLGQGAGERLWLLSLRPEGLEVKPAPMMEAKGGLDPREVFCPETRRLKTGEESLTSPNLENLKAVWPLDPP
Method in brief: as §1

[3] = molecular target: T3, ETS2 (Homo sapiens, UniProt P15036 1-469)
T3 sequence: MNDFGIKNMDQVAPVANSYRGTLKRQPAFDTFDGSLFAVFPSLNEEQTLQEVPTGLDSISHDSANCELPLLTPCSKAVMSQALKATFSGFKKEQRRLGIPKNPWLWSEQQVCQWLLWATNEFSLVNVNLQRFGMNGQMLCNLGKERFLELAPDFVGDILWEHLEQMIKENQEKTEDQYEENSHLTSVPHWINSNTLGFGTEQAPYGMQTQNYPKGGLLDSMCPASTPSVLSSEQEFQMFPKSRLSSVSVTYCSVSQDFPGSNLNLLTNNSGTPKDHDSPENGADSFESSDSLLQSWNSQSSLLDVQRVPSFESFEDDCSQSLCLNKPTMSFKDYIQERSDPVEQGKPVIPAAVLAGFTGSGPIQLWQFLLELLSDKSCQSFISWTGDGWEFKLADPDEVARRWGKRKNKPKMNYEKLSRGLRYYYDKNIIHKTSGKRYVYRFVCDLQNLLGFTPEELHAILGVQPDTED
Method in brief: as §1

[4] = molecular target: T4, SPDEF (Homo sapiens, UniProt O95238 1-335)
T4 sequence: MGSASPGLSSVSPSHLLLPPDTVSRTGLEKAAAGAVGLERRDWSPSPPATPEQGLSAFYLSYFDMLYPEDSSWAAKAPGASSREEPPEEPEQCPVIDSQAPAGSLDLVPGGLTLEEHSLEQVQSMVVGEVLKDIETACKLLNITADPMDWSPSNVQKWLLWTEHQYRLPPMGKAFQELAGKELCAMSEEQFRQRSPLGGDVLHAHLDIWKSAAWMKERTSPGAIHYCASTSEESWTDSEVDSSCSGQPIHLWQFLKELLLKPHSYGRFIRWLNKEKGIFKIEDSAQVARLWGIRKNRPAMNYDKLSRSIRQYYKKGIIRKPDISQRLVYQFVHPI
Method in brief: as §1

[5] = molecular target: T5, ETV7 (Homo sapiens, UniProt Q9Y603 1-341)
T5 sequence: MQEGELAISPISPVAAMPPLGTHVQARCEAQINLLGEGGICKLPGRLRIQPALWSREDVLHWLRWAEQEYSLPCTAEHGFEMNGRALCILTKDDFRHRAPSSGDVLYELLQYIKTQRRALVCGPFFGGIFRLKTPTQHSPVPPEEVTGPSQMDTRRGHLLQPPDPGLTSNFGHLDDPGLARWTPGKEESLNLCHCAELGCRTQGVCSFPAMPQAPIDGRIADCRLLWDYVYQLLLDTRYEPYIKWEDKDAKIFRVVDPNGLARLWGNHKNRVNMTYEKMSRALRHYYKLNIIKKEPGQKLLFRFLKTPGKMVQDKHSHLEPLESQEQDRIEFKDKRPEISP
Method in brief: as §1

[6] = molecular target: T6, ELF5 (Homo sapiens, UniProt Q9UKW6-2 1-255)
T6 sequence: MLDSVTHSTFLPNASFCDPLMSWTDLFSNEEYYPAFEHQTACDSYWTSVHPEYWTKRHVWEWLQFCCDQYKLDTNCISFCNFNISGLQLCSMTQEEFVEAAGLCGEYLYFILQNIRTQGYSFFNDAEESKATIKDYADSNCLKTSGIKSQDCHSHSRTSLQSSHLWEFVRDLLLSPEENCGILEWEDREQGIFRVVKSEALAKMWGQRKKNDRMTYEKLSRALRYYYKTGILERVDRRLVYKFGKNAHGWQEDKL
Method in brief: as §1

[7] = molecular target: T7, ETV3 (Homo sapiens, UniProt P41162-2 1-143)
T7 sequence: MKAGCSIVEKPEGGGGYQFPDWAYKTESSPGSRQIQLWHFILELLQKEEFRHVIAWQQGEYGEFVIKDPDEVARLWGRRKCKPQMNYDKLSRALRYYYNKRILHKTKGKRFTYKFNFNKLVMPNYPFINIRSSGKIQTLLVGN
Method in brief: as §1

[8] = molecular target: ETV6 (Homo sapiens, UniProt P41212 1-452)
ETV6, sequence (P41212 whole entry): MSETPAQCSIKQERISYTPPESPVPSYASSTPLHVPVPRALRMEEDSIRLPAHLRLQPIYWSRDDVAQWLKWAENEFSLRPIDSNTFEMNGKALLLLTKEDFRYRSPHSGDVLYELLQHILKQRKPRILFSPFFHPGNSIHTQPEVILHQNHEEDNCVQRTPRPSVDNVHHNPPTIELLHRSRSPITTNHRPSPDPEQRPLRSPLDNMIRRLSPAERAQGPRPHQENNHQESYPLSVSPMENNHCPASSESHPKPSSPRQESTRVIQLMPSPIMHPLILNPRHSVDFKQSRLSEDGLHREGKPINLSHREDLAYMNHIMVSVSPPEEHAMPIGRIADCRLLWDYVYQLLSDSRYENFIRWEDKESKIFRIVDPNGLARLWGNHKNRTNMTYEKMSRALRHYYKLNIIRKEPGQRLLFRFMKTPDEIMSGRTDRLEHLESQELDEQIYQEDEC
Method in brief: as §1

Sequence | binding signal [1] | binding signal [2] | binding signal [3] | binding signal [4] | binding signal [5] | binding signal [6] | binding signal [7] | binding signal [8]
CCGAAA | 1.22 fold enrichment (6-mer frequency, TF over GST control) | 1.2 fold enrichment (6-mer frequency, TF over GST control) | 1.22 fold enrichment (6-mer frequency, TF over GST control) | 1.17 fold enrichment (6-mer frequency, TF over GST control) | 1.24 fold enrichment (6-mer frequency, TF over GST control) | 1.18 fold enrichment (6-mer frequency, TF over GST control) | 1.19 fold enrichment (6-mer frequency, TF over GST control) | 1.28 fold enrichment (6-mer frequency, TF over GST control)
CGACAT | 1.34 fold enrichment (6-mer frequency, TF over GST control) | 1.22 fold enrichment (6-mer frequency, TF over GST control) | 1.32 fold enrichment (6-mer frequency, TF over GST control) | 1.4 fold enrichment (6-mer frequency, TF over GST control) | 1.23 fold enrichment (6-mer frequency, TF over GST control) | 1.33 fold enrichment (6-mer frequency, TF over GST control) | 1.37 fold enrichment (6-mer frequency, TF over GST control) | 1.42 fold enrichment (6-mer frequency, TF over GST control)
AGCATT | 1.04 fold enrichment (6-mer frequency, TF over GST control) | 1.06 fold enrichment (6-mer frequency, TF over GST control) | 1.11 fold enrichment (6-mer frequency, TF over GST control) | 1.02 fold enrichment (6-mer frequency, TF over GST control) | 1.14 fold enrichment (6-mer frequency, TF over GST control) | 1.1 fold enrichment (6-mer frequency, TF over GST control) | 1.09 fold enrichment (6-mer frequency, TF over GST control) | 1.14 fold enrichment (6-mer frequency, TF over GST control)
CTCAGC | 1.1 fold enrichment (6-mer frequency, TF over GST control) | 1.36 fold enrichment (6-mer frequency, TF over GST control) | 1.22 fold enrichment (6-mer frequency, TF over GST control) | 1.15 fold enrichment (6-mer frequency, TF over GST control) | 1.21 fold enrichment (6-mer frequency, TF over GST control) | 1.08 fold enrichment (6-mer frequency, TF over GST control) | 1.32 fold enrichment (6-mer frequency, TF over GST control) | 1.2 fold enrichment (6-mer frequency, TF over GST control)
ACGTAA | 1.12 fold enrichment (6-mer frequency, TF over GST control) | 1.09 fold enrichment (6-mer frequency, TF over GST control) | 1.08 fold enrichment (6-mer frequency, TF over GST control) | 1.11 fold enrichment (6-mer frequency, TF over GST control) | 1.08 fold enrichment (6-mer frequency, TF over GST control) | 1.09 fold enrichment (6-mer frequency, TF over GST control) | 1.17 fold enrichment (6-mer frequency, TF over GST control) | 1.07 fold enrichment (6-mer frequency, TF over GST control)
TAAATC | 1.24 fold enrichment (6-mer frequency, TF over GST control) | 1.29 fold enrichment (6-mer frequency, TF over GST control) | 1.33 fold enrichment (6-mer frequency, TF over GST control) | 1.33 fold enrichment (6-mer frequency, TF over GST control) | 1.22 fold enrichment (6-mer frequency, TF over GST control) | 1.15 fold enrichment (6-mer frequency, TF over GST control) | 1.18 fold enrichment (6-mer frequency, TF over GST control) | 1.29 fold enrichment (6-mer frequency, TF over GST control)
CTGGTC | 1.19 fold enrichment (6-mer frequency, TF over GST control) | 1.27 fold enrichment (6-mer frequency, TF over GST control) | 1.21 fold enrichment (6-mer frequency, TF over GST control) | 1.24 fold enrichment (6-mer frequency, TF over GST control) | 1.15 fold enrichment (6-mer frequency, TF over GST control) | 1.17 fold enrichment (6-mer frequency, TF over GST control) | 1.24 fold enrichment (6-mer frequency, TF over GST control) | 1.08 fold enrichment (6-mer frequency, TF over GST control)
TAGATT | 1.37 fold enrichment (6-mer frequency, TF over GST control) | 1.31 fold enrichment (6-mer frequency, TF over GST control) | 1.13 fold enrichment (6-mer frequency, TF over GST control) | 1.15 fold enrichment (6-mer frequency, TF over GST control) | 1.22 fold enrichment (6-mer frequency, TF over GST control) | 1.11 fold enrichment (6-mer frequency, TF over GST control) | 1 fold enrichment (6-mer frequency, TF over GST control) | 1.17 fold enrichment (6-mer frequency, TF over GST control)
ACCCTC | 1.19 fold enrichment (6-mer frequency, TF over GST control) | 1.08 fold enrichment (6-mer frequency, TF over GST control) | 1.19 fold enrichment (6-mer frequency, TF over GST control) | 1.11 fold enrichment (6-mer frequency, TF over GST control) | 1.13 fold enrichment (6-mer frequency, TF over GST control) | 1.06 fold enrichment (6-mer frequency, TF over GST control) | 1.16 fold enrichment (6-mer frequency, TF over GST control) | 1.12 fold enrichment (6-mer frequency, TF over GST control)
CCATTC | 1.14 fold enrichment (6-mer frequency, TF over GST control) | 1.06 fold enrichment (6-mer frequency, TF over GST control) | 1.13 fold enrichment (6-mer frequency, TF over GST control) | 1.13 fold enrichment (6-mer frequency, TF over GST control) | 1.16 fold enrichment (6-mer frequency, TF over GST control) | 1.11 fold enrichment (6-mer frequency, TF over GST control) | 1.1 fold enrichment (6-mer frequency, TF over GST control) | 1.12 fold enrichment (6-mer frequency, TF over GST control)
AAGTTT | 1.39 fold enrichment (6-mer frequency, TF over GST control) | 1.46 fold enrichment (6-mer frequency, TF over GST control) | 1.39 fold enrichment (6-mer frequency, TF over GST control) | 1.37 fold enrichment (6-mer frequency, TF over GST control) | 1.37 fold enrichment (6-mer frequency, TF over GST control) | 1.55 fold enrichment (6-mer frequency, TF over GST control) | 1.53 fold enrichment (6-mer frequency, TF over GST control) | 1.55 fold enrichment (6-mer frequency, TF over GST control)
CACATT | 1.33 fold enrichment (6-mer frequency, TF over GST control) | 1.17 fold enrichment (6-mer frequency, TF over GST control) | 1.2 fold enrichment (6-mer frequency, TF over GST control) | 1.18 fold enrichment (6-mer frequency, TF over GST control) | 1.18 fold enrichment (6-mer frequency, TF over GST control) | 1.13 fold enrichment (6-mer frequency, TF over GST control) | 1.12 fold enrichment (6-mer frequency, TF over GST control) | 1.15 fold enrichment (6-mer frequency, TF over GST control)
TGTCAT | 1.38 fold enrichment (6-mer frequency, TF over GST control) | 1.19 fold enrichment (6-mer frequency, TF over GST control) | 1.12 fold enrichment (6-mer frequency, TF over GST control) | 1.17 fold enrichment (6-mer frequency, TF over GST control) | 1.1 fold enrichment (6-mer frequency, TF over GST control) | 1.09 fold enrichment (6-mer frequency, TF over GST control) | 1.12 fold enrichment (6-mer frequency, TF over GST control) | 1.11 fold enrichment (6-mer frequency, TF over GST control)
GCCACT | 1.16 fold enrichment (6-mer frequency, TF over GST control) | 1.07 fold enrichment (6-mer frequency, TF over GST control) | 1.19 fold enrichment (6-mer frequency, TF over GST control) | 1.15 fold enrichment (6-mer frequency, TF over GST control) | 1.12 fold enrichment (6-mer frequency, TF over GST control) | 1.16 fold enrichment (6-mer frequency, TF over GST control) | 1.16 fold enrichment (6-mer frequency, TF over GST control) | 1.21 fold enrichment (6-mer frequency, TF over GST control)
ATATTC | 1.08 fold enrichment (6-mer frequency, TF over GST control) | 1.35 fold enrichment (6-mer frequency, TF over GST control) | 1.2 fold enrichment (6-mer frequency, TF over GST control) | 1.26 fold enrichment (6-mer frequency, TF over GST control) | 1.24 fold enrichment (6-mer frequency, TF over GST control) | 1.31 fold enrichment (6-mer frequency, TF over GST control) | 1.19 fold enrichment (6-mer frequency, TF over GST control) | 1.32 fold enrichment (6-mer frequency, TF over GST control)
